High-throughput results deposited in PubChem BioAssay by National Center for Advancing Translational Sciences (NCATS).
D2 ag-1 = D2 dopamine receptor (human) agonism. HEK293 T-REx D2 cells, calcium flux agonist mode. AID 485358. P14416. activation, % at 2 µM. actives 0.53% (n = 340,000);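 active means activation over 3 SD above normal in the single-dose calcium agonist read, cut at about 30% in these data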
Target sequence (P14416 whole entry, looked up): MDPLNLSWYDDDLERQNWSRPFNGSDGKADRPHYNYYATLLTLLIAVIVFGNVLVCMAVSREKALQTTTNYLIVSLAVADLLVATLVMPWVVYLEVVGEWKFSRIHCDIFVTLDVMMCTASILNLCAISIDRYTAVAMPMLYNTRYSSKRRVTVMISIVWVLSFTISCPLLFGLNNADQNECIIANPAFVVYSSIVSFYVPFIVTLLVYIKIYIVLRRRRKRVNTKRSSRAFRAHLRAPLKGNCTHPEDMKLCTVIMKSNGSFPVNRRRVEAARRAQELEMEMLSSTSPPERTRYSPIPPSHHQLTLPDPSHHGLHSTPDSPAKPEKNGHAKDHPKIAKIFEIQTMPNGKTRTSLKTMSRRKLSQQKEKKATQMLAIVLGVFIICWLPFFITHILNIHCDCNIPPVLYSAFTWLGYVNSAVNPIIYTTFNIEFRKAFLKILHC
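Tetracycline-induced HEK293 T-REx cells with force-coupled D2 receptor, plated overnight at 30 C, loaded with no-wash calcium dye. After a 10 s baseline, compound was pin-added and calcium flux read kinetically for 180 s; calcium rises flagged agonists.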
D2 ag-2 = activates the human D2 dopamine receptor | P14416 | DiscoveRx PathHunter D2 beta-arrestin, luminescence, 90 min; 100% = 57 uM dopamine signal | activation, % (no concentration beside the values) | actives 0.084% (n = 360,000) | AID 624465; in the data active means activation above about 40%
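Agonist mode: compounds alone added to overnight-plated D2 PathHunter cells for 90 min at 37 C, with 57 uM final dopamine (EC100) defining full response. Beta-arrestin recruitment detected by chemiluminescent reagent, read after 1 h at ambient temperature.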
D2 PAM-1 = positive allosteric modulators of human D2 dopamine receptor | DiscoveRx D2 beta-arrestin cells, luminescence, 90 min; 100% = 57 uM dopamine signal | AID 624464 | potentiation, % (test concentration not listed) | actives 0.23% (n = 360,000); in the data active means potentiation above about 50%
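D2 cells co-treated with compound plus 50 nM dopamine (EC20) for 90 min at 37 deg C to detect potentiation. Beta-arrestin recruitment was read as enzyme-fragment luminescence after 1 h at ambient temperature. Full response was set by 57 uM dopamine.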
D2 antagonist = antagonists of human D2 dopamine receptor; HEK293 TREx D2 cells, calcium flux, dopamine EC80; P14416; actives 2% (n = 340,000); inhibition, % at 10 µM; in the data active means inhibition above about 30%; inactive means below that, where a call was filed
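HEK293 T-REx D2 cells, tet-induced, calcium dye no-wash. Cpd pintool add, 180 s kinetic, then EC80 DA, 180 s kinetic. Ca flux read.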
D2 PAM-2 = positive allosteric modulators of human D2 dopamine receptor. HEK293 T-REx D2, calcium flux, EC20 dopamine potentiation. potentiation, % at 10 µM. actives 0.34% (n = 340,000). AID 485347;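 active means potentiation over 3 SD above the plate norm, cut at about 30% in these data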
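Cells plated with tetracycline inducer and held overnight at 30 C; calcium dye loaded 30–90 min at room temperature; baseline taken, compound added and read 180 s; EC20 dopamine then added and read 180 s.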
Large screens that a line does not name were inactive. Only some compounds are listed: those with a hit (about 2.4% of all), similar ones and a draw of the others.

N#Cc1c(NC(=S)NC(=O)c2ccccc2)sc2c1CCN(CCc1ccccc1)C2	D2 ag-1 44 (no result: D2 ag-2, D2 PAM-1)
CCc1nnc(NC(=O)CSc2nnc(-c3ccncc3)n2C)s1	D2 PAM-2 31
CCN(C(=O)CSc1nc2ccccc2n1Cc1ccc(C(=O)OC)cc1)c1ccccc1	none (no result: D2 ag-2, D2 PAM-1, D2 antagonist)
CS(=O)(=O)c1nc(S(=O)(=O)c2ccc(Cl)cc2)c(NCc2ccccn2)s1	D2 PAM-2 30
CCCOC(=S)NC(=O)c1sc2ccccc2c1Cl	D2 antagonist 30.9
COc1ccc(Cl)cc1NC(=O)C1CCN(S(=O)(=O)c2ccc(F)cc2)CC1	none (no result: D2 ag-2, D2 PAM-1, D2 antagonist)
CCc1nc(Oc2cccc(F)c2)c2oc3ccccc3c2n1	none (no result: D2 ag-2, D2 PAM-1, D2 antagonist)
COc1ccc(NC(=O)c2cn(-c3ccccc3)nc2-c2ccncc2)cc1	D2 antagonist 68
CC1(C)CC(=O)CC2(C1)NCC(c1ccccc1)c1c2[nH]c2ccccc12 (configuration not stated)	D2 antagonist 31.4
COc1cc2c(cc1OC)CN(Cc1cccs1)CC2	none
COc1ccc(CN2CCCC(C(=O)Nc3cccc(-n4cccn4)c3)C2)cc1 (configuration not stated)	D2 antagonist 79
O=C1N/C(=N/c2ccccn2)SC1Cc1ccccc1 (configuration not stated)	none
CCn1nnnc1-c1ccc(OC)c(S(=O)(=O)Nc2ccc(OC)cc2)c1	D2 antagonist 36.5
Cc1cc(C)c(S(=O)(=O)N2CCC(n3c(C(F)(F)F)nc4cccnc43)CC2)c(C)c1	none (no result: D2 ag-2, D2 PAM-1, D2 antagonist)
Cc1cccc(SC2CCN(Cc3nc(CC4CC4)no3)CC2)c1	none
CC(C)COP(=O)(OCC(C)C)C(O)c1ccc(F)cc1 (configuration not stated)	none
CCOC(=O)C1CCCN(C(=O)CSc2ccc(NC(C)=O)cc2)C1 (configuration not stated)	D2 ag-1 34, D2 ag-2 inconclusive
COc1ccc(CCNCCC(c2ccccc2)c2ccccc2)cc1OC	none (no result: D2 ag-1, D2 antagonist, D2 PAM-2)
CSc1ccc(/C=C(\C(=O)O)c2ccc(S(=O)(=O)N3CCCC3)s2)cc1	D2 antagonist 36
Cc1cc(-c2onc3ccc(Cl)cc23)ccc1O	D2 ag-2 inconclusive, D2 PAM-1 97
CCOC(=O)c1c(C)[nH]c(N=Nc2ccc(C)cc2)c1C	none
Cc1[nH]n(-c2ccccc2)c(=O)c1/C=N/N(C)c1ccccc1	D2 PAM-1 74
CN(C(=O)COC(=O)C12CC3CC(CC(C3)C1)C2)c1c(N)n(Cc2ccccc2)c(=O)[nH]c1=O	D2 antagonist 46.7
CN(C)C=NC(=O)c1cc(C(=O)c2ccccc2)c[nH]1	D2 antagonist 33.2
COc1ccccc1N1CCN(Cc2nc(N)nc(Nc3ccccc3)n2)CC1	D2 antagonist 34
COc1cc(C(=O)N(Cc2cccnc2)Cc2cc3cc4c(cc3[nH]c2=O)OCCO4)cc(OC)c1OC	D2 antagonist 36.8
Fc1ccc(-n2ncc3c(N4CCN(c5ccccc5F)CC4)ncnc32)cc1	none (no result: D2 ag-2, D2 PAM-1, D2 antagonist)
Cc1ccc(-c2nc3ncccc3o2)cc1NC(=O)Cc1ccc(Cl)cc1	D2 PAM-2 30.6
CCN(c1ccccc1)S(=O)(=O)c1ccc(F)cc1	none
CS(=O)(=O)N1CCC(C(=O)Nc2cc(C(F)(F)F)ccc2Cl)CC1	none
Cc1cc2nc(/C(C#N)=C/c3ccncc3)[nH]c2cc1C	D2 antagonist 36
COc1ccc(OCc2nc(C#N)c(NCc3ccccc3Cl)o2)cc1	none (no result: D2 ag-2, D2 PAM-1, D2 antagonist)
CCC(CC)c1nn2c(=O)cc(COc3ccc(NC(=O)c4ccccc4C)cc3)nc2s1	none (no result: D2 ag-1, D2 ag-2, D2 PAM-1, D2 antagonist)
O=S(=O)(Nc1cccc(-c2ccc(N3CCOCC3)nn2)c1)c1ccc(F)c(C(F)(F)F)c1	none (no result: D2 ag-1, D2 ag-2, D2 PAM-1, D2 antagonist)
CCOc1ccc(NC(=O)CC2C(=O)N(c3ccccc3)C(=O)N2Cc2ccc3c(c2)OCO3)cc1 (configuration not stated)	none (no result: D2 ag-1, D2 ag-2, D2 PAM-1, D2 antagonist)
Cc1ccc(Cn2c(C)c(CNCc3ccccc3F)c(C(=O)O)c2C)cc1	none (no result: D2 ag-2, D2 PAM-1, D2 antagonist)
COc1cccc(C(=O)NCC(=O)N/N=C/c2cccc(OC(=O)c3ccc([N+](=O)[O-])cc3)c2)c1	none (no result: D2 ag-1, D2 antagonist, D2 PAM-2)
CCOc1ccccc1C1C(C(=O)Nc2ccccc2)=C(C)Nc2c(C(=O)Nc3ccc(F)cc3)cnn21 (configuration not stated)	none (no result: D2 ag-2, D2 PAM-1, D2 antagonist)
O=C(NCc1ccccc1)C1CCN(S(=O)(=O)c2ccc3c(c2)CCCN3C(=O)C2CCC2)CC1	none (no result: D2 ag-2, D2 PAM-1, D2 antagonist)
O=C(COC(=O)CSc1nnc(-c2ccc(Cl)cc2)o1)Nc1cc(Cl)ccc1Cl	none
COc1ccc(OC(=O)c2nc(SCc3ccccc3C)ncc2Cl)cc1	none (no result: D2 ag-2, D2 PAM-1, D2 antagonist)
O=C(/C=C/c1ccco1)Nc1sc2c(c1C(=O)O)CCC2	none
O=C(Nc1ccc(N2CCN(Cc3ccccc3Cl)CC2)cc1)c1cccnc1	none
O=C1/C(=C/c2ccncc2)SC(=S)N1Nc1ccccc1	none
CC1CCCN(C2=C(Cl)C(=O)N(c3cccc(Cl)c3)C2=O)C1 (configuration not stated)	D2 antagonist 44
Oc1ccc(NC(=S)Nc2ccc(O)cc2)cc1	D2 PAM-2 30.6
O=C(c1ccc(Cl)cc1)c1ccccc1C(=O)N1CCOCC1	none
COc1ccc2c(c1)CCc1c-2n[nH]c1C(=O)O	D2 antagonist 31
FC(F)(F)c1ccccc1CN1CCN(C2CCCCCC2)CC1	D2 antagonist 44
C=CCNCCOc1ccc(C)cc1[N+](=O)[O-]	D2 antagonist 46
CCOc1cc2[nH]c(=O)n(CCCC(=O)N3CCN(c4ccc(OC)cc4)CC3)c(=O)c2cc1OCC	none (no result: D2 ag-2, D2 PAM-1, D2 antagonist)
CCc1ccc(NC(=O)CN(c2ccc(C)cc2)S(=O)(=O)c2cccs2)cc1	none (no result: D2 ag-2, D2 PAM-1, D2 antagonist)
CCOCc1c(C(=O)N2CCN(CC(=O)Nc3ccc(F)cc3)CC2)oc2ccccc12	D2 antagonist 72
COc1ccc(C(=O)NCCSCc2cccc(Cl)c2)cc1OC	D2 antagonist 32
CCS(=O)(=O)NC(C)C(c1cccs1)N1CCN(c2ccc(F)cc2)CC1 (configuration not stated)	D2 antagonist 40
Cc1cc(C)nc(SCC(=O)N2CCC(C(N)=O)CC2)n1	D2 PAM-2 30
COc1ccc(-n2c(CN3CCN(c4ccccc4)CC3)nc3ccc([N+](=O)[O-])cc3c2=O)c(OC)c1	none
CCCOC(=O)c1ccc(NC(=O)c2nc3nc(C)cc(C)n3n2)cc1	D2 PAM-2 31
O=C1C2CCCCN2C(=O)N1CCCCN1CCN(c2ccccc2Oc2ccccc2)CC1 (configuration not stated)	D2 antagonist 84
O=C(NC1CC1)C1CCN(C2CCN(C(=O)Cc3ccc(F)cc3)CC2)CC1	D2 antagonist 34
CCC(Oc1ccc(C)cc1)C(=O)Nc1ccc(S(=O)(=O)Nc2nccs2)cc1 (configuration not stated)	D2 PAM-2 42
